Screening data: PubChem, National Center for Advancing Translational Sciences (NCATS)
SW480 rereplic – induces DNA re-replication in SW480 colon adenocarcinoma cells | SW480 DNA re-replication, Hoechst DNA content imaging, 48 h | Potency, µM (highest dose often 46.1 µM), inactives show at the top dose re-replication activation, hits mostly activators | actives 1.8% (n = 340,000) | AID 624297; note: potency is the fitted concentration of half-maximal effect; % of control where 0% means no effect; nearly all actives have a fitted effect of over 55% in size
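Hoechst fluorescence of nuclei (405 nm excitation, 500-530 nm emission) measured by plate-scanning imager after 48 hr compound exposure at 37 C; re-replication scored as increased number of nuclei with elevated intensity.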
MCF10A rereplic – DNA re-replication induction in MCF 10a cells. MCF 10A DNA re-replication, Hoechst nuclear intensity, 48 h. Potency, µM (titrated, usually from 46.1 µM), for inactives: at the top dose activity, positive = re-replication, hits mostly activators. actives 2.9% (n = 350,000). AID 624296; note: potency is the fitted concentration of half-maximal effect; % of control where 0% means no effect; nearly all actives have a fitted effect of over 50% in size
IL-1B inflam inh – blocks inflammasome-driven IL-1 beta release; THP-1 LPS/ATP IL-1B secretion, AlphaLISA, 16 h; active compounds read low; actives 4.7% (n = 360,000); activity change, % at 57.5 µM; in the data active = activity change below about -50%; inconclusive = mostly about -30% to -49%; note: % is set by controls: 0 for no effect and ±100 for the full control effect
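Secreted IL-1B measured by AlphaLISA bead assay after 16 h compound exposure of THP-1 cells; compounds (final up to 57.5 uM) added 1 h before LPS (250 ng/mL) and ATP (1.25 mM) stimulation; lower signal means less secretion.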
DT40 TDP1 CPT – growth inhibition of DT40 Tdp1-/-;hTDP1 cells with camptothecin (screen for TDP1 inhibitors). actives 12% (n = 420,000). chicken DT40 Tdp1-/-;hTDP1 cells + 20 nM CPT, ATP luminescence, 48 h. Potency, µM (top dose mostly 46.2 µM), for the others: at the highest dose activity change, negative = growth inhibition, usual class: inhibitors. AID 686979; note: potency is the fitted concentration of half-maximal effect; % is set by controls: 0 for no effect and ±100 for the full control effect; nearly all actives have a fitted effect of over 55% in size
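Chicken DT40 Tdp1-/- cells stably complemented with human TDP1 were seeded at 400 cells/well in medium containing 20 nM camptothecin, exposed to pin-transferred compounds, and grown at 37 °C for at least 48 hr. Viability was read as ATP luminescence.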
TDP1 cell noCPT – qHTS for Inhibitors of human tyrosyl-DNA phosphodiesterase 1 (TDP1): qHTS in cells in absence of CPT; Potency, µM (series often up to 46.2 µM), for the others: at the highest dose activity change, negative = growth inhibition, usual class: inhibitors; DT40 Tdp1-/- hTDP1 cells, no CPT, ATP luminescence, 48 h; actives 15% (n = 420,000); note: potency is the fitted concentration of half-maximal effect; % is set by controls: 0 for no effect and ±100 for the full control effect; nearly all actives have a fitted effect of over 55% in size
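Camptothecin absent (DMSO only). Human TDP1-complemented DT40 knockout cells, 400 cells/well, 37 °C for minimum 48 hr; ATP measured via CellTiter-Glo, 30 min dark incubation, luminescence.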
Chronic BCR inh – chronic active BCR signaling inhibition; Potency, µM (top dose mostly 46.1 µM), for inactives: at the highest dose activity change, negative = inhibition, hits mostly inhibitors; actives 0.05% (n = 340,000); AID 493014; ABC-DLBCL IkBa-CBG/CBR reporter, luminescence ratio, 4 h; active = well fitted inhibition curve with a large enough effect in the signal ratio, with a control signal flat, not every such curve was filed as active; inconclusive = small, poorly fitted or top-dose-only effect, or effect the other way, or a change in a side signal; the % refers to the signal ratio;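 note: potency is the fitted concentration of half-maximal effect; plate controls were basal doxycycline-induced cells for no effect and cells given 10 µM MG132 for full effect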
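TMD8 human ABC-DLBCL cells with doxycycline-inducible IκBα–green luciferase fusion and unfused red luciferase, in 0.5% FBS medium; compounds up to 46 uM, 4 h at 37C. Green/red luminescence ratio, filter-overlap corrected, fitted to concentration-response curves.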
The depositor's hits bear a star; ? = inconclusive; / = not tested or not shown; [ ] = remark or other dose. In the library only some 19% were active in any assay of this set; here they are far more common. Unless noted, calls come from the whole dose curve; as a rule, active = well fitted curve in the direction sought with a large enough effect; inconclusive = small, poorly fitted or top-dose-only effect, or another doubt; inactive = no such curve, though single readings can be large; an effect the other way counts as inactive or inconclusive.

SMILES	SW480 rereplic	MCF10A rereplic	IL-1B inflam inh	DT40 TDP1 CPT	TDP1 cell noCPT	Chronic BCR inh
CCc1c(-c2ccccc2)ncn1Cc1cccc(-c2ccccc2)c1	/	/	-22	8.2µM*	8.2µM*	/
CCOC(=O)C1(CCOC)CCN(C(=O)c2ccc(CSC)o2)CC1	-16%	-2%	-4	4%	9%	-10%
CCn1cc2nc(SCC(=O)Nc3ccccc3C(F)(F)F)n(Cc3ccc(C)cc3)c(=O)c2n1	/	/	/	16µM*	18µM*	/
CC(CCN1CCC(CN2C(=O)C(=O)NC[C@@H]2Cc2ccccc2)CC1)c1ccccc1 (some centres undefined)	-16%	0%	-5	9%	0%	/
CCN(CC)C(=O)c1ncn(Cc2ccccc2)c1C(=O)N(CC)CC	-7%	-2%	20	10%	21%	5%
Cc1ccc(NS(=O)(=O)c2c(C)nc3sc(C)cn3c2=O)c(C)c1	/	/	/	18µM*	18µM*	/
CCCOc1ccc(CNC(=O)CN2C(=O)c3cccnc3Oc3ccc(C)cc32)cc1	/	/	/	23µM*	?	/
COc1ccc(NC(=O)c2c(NCc3ccc(OC)c(OC)c3OC)sc3c2CCC3)c(OC)c1	/	/	/	13µM*	15µM*	-1%
O=C(N/N=C/c1ccc(OCc2ccccc2)cc1)c1ccncc1	-96%	?	4	-26%	-26%	0%
CCOC(=O)c1c(C)oc2c1c(C=NCc1ccccn1)c(O)c1ccccc12	?	12µM*	-94*	0.92µM*	1.2µM*	11%
COCCC1CCCCN1Cc1nc(N2CCCCC2)c2cc(OC)c(OC)cc2n1 (centres undefined)	/	/	/	-6%[9.04 µM]	-23%	/
Nc1ncnc2c1ncn2[C@H]1C[C@H](O)[C@@H](CO)O1	-2%	1%	5	6.5µM*	?	?
COc1cc(OC)nc(Nc2nc(C(N)c3ccccc3Cl)cs2)n1 (centres undefined)	/	/	/	?	26µM*	/
O=C(c1ccccc1F)N1CCN(C(=O)C2CC2)CC1	-4%	?	-8	2%	-6%	-1%
CCOC(=O)C1=C(N)n2c(s/c(=C\c3ccco3)c2=O)=C(C(=O)OCC)C1c1ccco1 (centres undefined)	?	5.8µM*	8	5.6µM*	5µM*	?
COc1cccc(/C=C/c2nc(C#N)c(N3CCN(C)CC3)o2)c1	/	/	/	23µM*	23µM*	/
COc1cc(/C=C(\C#N)C(=O)N2CCOCC2)cc(Br)c1O	-115%	0%	18	?	?	3%
CCOc1ccccc1NC1=C(Cl)C(=O)N(Cc2ccccc2)C1=O	10%	?	-5	?	?	8%
COc1ccc(C(O)P(=O)(OCCC(C)C)c2ccc(N(C)C)cc2)cc1 (centres undefined)	-13%	6%	-21	-29%	-11%	-1%
O=C(CNC(c1ccccc1)c1ccccc1)Nc1cc([N+](=O)[O-])ccc1Cl	2%	17%	-16	21µM*	16µM*	4%
COCc1c(C(=O)NC2CCOC(C)(C)C2)cnn1-c1nccc(-c2cccs2)n1 (centres undefined)	/	/	/	10%[9.04 µM]	-15%	/
COc1ccc(CCN2C(=O)c3[nH]nc(-c4ccccc4O)c3C2c2cccc(OC)c2)cc1 (centres undefined)	/	/	/	?	18µM*	/
CCOC(=O)c1cccc(NC(=S)NCc2ccc(C)cc2)c1	-8%	-4%	-2	-4%	-3%	4%
COc1ccc(S(=O)(=O)N2CCCCC2)cc1C(=O)N1CCCCCC1	-2%	3%	-2	4%	2%	/
CCn1cc2nc(SCC(=O)Nc3ccc(OC)cc3OC)n(Cc3ccc(OC)cc3)c(=O)c2n1	7.3µM*	3.3µM*	6	4.1µM*	2.6µM*	-25%
COCCNS(=O)(=O)c1ccc(Cl)c(C(=O)NC2CCN(Cc3ccccc3)CC2)c1	10%	4%	5	-9%	-28%	5%
CC(=O)c1ccc(N2CCN(C(=O)C3CCN(S(=O)(=O)c4c(C)noc4/C=C/c4ccccc4F)CC3)CC2)cc1	/	/	/	?	10µM*	/
